PubChem BioAssay (NCATS)
Records with an inconclusive call do not appear. A number with no mark means an inactive call. The call rests on the fitted dose curve; in most records, active means well fitted cell-killing curve with a large enough effect; inconclusive means small, poorly fitted or top-dose-only effect; inactive means flat fitted curve, though single readings scatter.

Test: qHTS of pediatric cancer cell lines to identify multiple opportunities for drug repurposing: Primary screen for DAOY cells (AID 1347090); further: nearly all actives have a fitted effect of over 55% in size
Conditions: DAOY medulloblastoma viability, CellTiter-Glo luminescence, 48 h; series mostly up to 46 µM; activity change, negative = cytotoxic: at the top concentration
From the text: Drug repurposing or repositioning has been offered as a strategy for drug development in oncology programs. This approach has special potential for childhood cancers and other rare or orphan diseases, where the expected return on new drug development has been a disincentive to pharmaceuticals.
In this project we exploit the poly-pharmacology of drugs to discover new indications via phenotypic screening of a panel of 19 well-characterized cell lines derived from solid tumors seen in children and adolescents. The goal is to identify approved drugs with previously unrecognized anticancer properties that has the potential to reveal new mechanisms and biological processes involved in carcinogenesis or drug resistance. We employed a titration-based paradigm (quantitative high-throughput screening or qHTS), where all compounds were tested at multiple concentrations for their effect on cell viability. Concentration-response curves (CRCs) were derived directly from the primary screen, and both potency and efficacy values were used to identify compounds with robust bioactivity profiles. We screened the NIH Chemical Genomics Center (NCGC) Pharmaceutical Collection (NPC) and Mechanism Interrogation Plate (MIPE) small molecule collections of approved and investigational compounds against these cell lines; and measured metabolically active cells after 48 hours of compound treatment as a proxy for cell viability.
Assay Submitter: Nathalia J. Martinez, National Center for Advancing Translational Sciences, National Institutes of Health, Rockville, MD, USA; email: natalia.martinez@nih.gov
[1] Shen, M et al. Quantitative high-throughput phenotypic screening of pediatric cancer cell lines identifies multiple opportunities for drug repurposing. Oncotarget 2017 Dec 19;9(4):4758-4772. PMID 29435139.
The cells were obtained from University of North Carolina (UNC), Pediatric Preclinical Testing Program (PPT), and Coriell Institute (CI).
qHTS cell viability assay:
Cells were assayed in growth media at a density of 500-1,000 cells/well. Five microliters of cells were dispensed into 1,536-well, white, solid-bottom, TC-treated plates (Greiner Bio One) using a multidrop dispenser and incubated at 37 degrees C, 5% CO2, under a humidified atmosphere for 5 hours. Twenty-three nanoliters of compounds and controls (neutral control DMSO or positive control bortezomib at final concentration of 2.3 µM) were subsequently transferred by Kalypsys pintool. For primary screens, the MIPE collection was tested at 11-point dilutions (final concentrations range from 0.78 nM to 46 µM) and the NPC collection at 8-point dilutions (final concentrations range from 0.59 nM to 46 µM). Compounds tested in follow-up screens were assayed at 11-point dilutions. Cells were incubated for 48 hours, followed by addition of 3 uL of CellTiter-Glo (Promega). After a 15 min incubation at room temperature, samples were analyzed for luminescence intensity using a ViewLux High-throughput CCD imager equipped with clear filters.

Row | SMILES | activity change, negative = cytotoxic
1 | Cc1c(NC(C)C)c(=O)n(-c2ccccc2)n1C | 8.85%
2 | C[C@H]1COc2c(C3(N)CC3)c(F)cc3c(=O)c(C(=O)O)cn1c23 | 2.28%
3 | CCCCOC(=O)c1ccc(N)cc1 | -6.39%
4 | O=C(c1ccccc1)C(O)c1ccccc1 (stereo not given) | 7.44%
5 | C[C@@H](c1ncncc1F)C(O)(Cn1cncn1)c1ccc(F)cc1F (stereo not given in full) | 13%
6 | O=C1c2ccccc2S(=O)(=O)N1CCCCN1CCN(c2ncccn2)CC1 | -4.56%
7 | CC(C)c1cc2c(cc1S(=O)(=O)O)[C@@]1(C)CCC[C@@](C)(C(=O)O)[C@@H]1CC2 | 9.69%
8 | C[N+]1(C)CCCC(OC(=O)C(O)(c2ccccc2)c2ccccc2)C1 (stereo not given) | 2.28%
9 | CN1CCCN=C1COC(=O)C(O)(c1ccccc1)C1CCCCC1 (stereo not given) | 0.974%
10 | Cc1onc(-c2ccccc2)c1-c1ccc(S(N)(=O)=O)cc1 | -2.16%
11 | CC(=O)Nc1cccc(O)c1 | -4.99%
12 | O=c1[nH]c2cc(C(F)(F)F)c(N3CCOCC3)cc2n(CP(=O)(O)O)c1=O | -3.86%
13 | NNc1nnc(NN)c2ccccc12 | -0.557%
14 | CCCOC(=O)c1ccc(N)cc1 | 6.12%
15 | CCOC(=O)[C@H](CCc1ccccc1)N[C@@H](C)C(=O)N1CCC[C@H]1C(=O)O | 4.21%
16 | COC(=O)c1ccccc1C(=O)c1ccc(OCCN2CCCCC2)cc1 | 9.33%
17 | COc1ccc(Cc2cnc(N)nc2N)cc1OC | 4.53%
18 | COC(=O)N/N=C/c1c[n+]([O-])c2ccccc2[n+]1[O-] | -5.85%
19 | C[C@]1(Cn2ccnn2)[C@H](C(=O)O)N2C(=O)C[C@H]2S1(=O)=O | 7.81%
20 | CC(O)CCCCn1c(=O)c2c(ncn2C)n(C)c1=O (stereo not given) | -1.17%

Row | SMILES | activity change, negative = cytotoxic
21 | CCCCCOC(=O)Nc1nc(=O)n([C@@H]2O[C@H](C)[C@@H](O)[C@H]2O)cc1F | 9.65%
22 | O=C(O)Cn1c(C(=O)Nc2nc(-c3ccccc3Cl)cs2)cc2ccccc21 | 2.16%
23 | CC(C)CCOC(=O)c1ccc(N(C)C)cc1 | -3.65%
24 | O=C(O)CCCCC1CCSS1 (stereo not given) | 15.8%
25 | CC(CSC(=O)c1ccccc1)C(=O)N1C[C@@H](Sc2ccccc2)C[C@H]1C(=O)O (stereo not given in full) | 0.0857% [at 16.1 µM]
26 | Cc1ccc2c(c1)c1c3n2CCNC3CCC1 (stereo not given) | 2.59%
27 | Cc1cccc(C)c1NC(=O)CC12CCCN1CCC2 | 5.55%
28 | CC(=O)[C@@]1(O)CC[C@H]2[C@@H]3C[C@H](C)C4=CC(=O)C=C[C@]4(C)[C@@]3(F)[C@@H](O)C[C@@]21C | 3.95%
29 | OC(CCN1CCCC1)(c1ccccc1)C1CCCCC1 (stereo not given) | -8.85%
30 | CCOc1ccccc1O[C@H](c1ccccc1)[C@H]1CNCCO1 | 5.86%
31 | O=S1(=O)OC(c2ccc(O)cc2)(c2ccc(O)cc2)c2ccccc21 | -2.55%
32 | CC1CCN(CCCC(=O)c2ccc(F)cc2)CC1 | 0.845%
33 | CC(=O)Nc1ccc(C(=O)O)cc1 | 2.67%
34 | CCN(CC)CCOC(=O)C(c1ccccc1)c1ccccc1 | -0.881%
35 | CN/C(=C\[N+](=O)[O-])NCCSCc1csc(CN(C)C)n1 | -3.18%
36 | CCCNC(C)(C)COC(=O)c1ccccc1 | -9.6%
37 | CC(C(=O)O)c1ccc2c(c1)Cc1cccnc1O2 (stereo not given) | 5.92%
38 | CC1CCc2cc(F)cc3c(=O)c(C(=O)O)cn1c23 (stereo not given) | 2.82%
39 | O=C(O)c1ccccc1C(=O)Nc1ccc(S(=O)(=O)Nc2nccs2)cc1 | -8.61%
40 | O=C(O)COC(=O)Cc1ccccc1Nc1c(Cl)cccc1Cl | -6.14%
